Values without a mark were called inactive. How the calls were made is not given here.
System: HIV-1 nucleocapsid protein NCp7 (binding to TG oligonucleotide)
Test: HIV Nucleocapsid (AID 346);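 further: potency is for inhibitors that block NC binding and lower polarization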
Conditions: HIV-1 NC / fluorescein-TGTGTGTG probe, fluorescence polarization
Procedure, shortened: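 Inhibition of nucleocapsid binding to single-stranded 5'-TGTGTGTG probe (10 nM) was measured by fluorescence polarization after 1 hr at room temperature with 100 nM protein under high-salt, zinc-containing, reducing conditions.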
Potency means the concentration at half of the fitted maximal effect.

Row | SMILES | Potency
1 | CC(=O)NCCNc1nc(-c2cccc(C#N)c2)nc2ccccc12 | > 20 µM
2 | Cc1cnc(CNc2nc(-c3ccccc3Cl)nc3ccccc23)cn1 | > 20 µM
3 | COCCNc1cc(-c2ccccc2CN(C)C)ncn1 | > 20 µM
4 | COCC(=O)N1CCC[C@@]2(CCN(C(=O)Nc3cccc(F)c3)C2)C1 | > 20 µM
5 | COC(=O)N1CCC2(CCN(Cc3ccc(C#N)cc3)CC2)CC1 | > 20 µM
6 | COc1cccc(-c2nc(NCCN3CCOCC3)c3ccccc3n2)c1 | > 20 µM
7 | O=S(=O)(c1ccccc1)N1CCC2(CC1)CN(Cc1ccccc1)C2 | > 20 µM
8 | COc1ncc2nc(CCc3ccccc3)c(=O)n(C)c2n1 | > 20 µM
9 | Cc1cnc(CNc2nc(-c3cccnc3)nc3ccccc23)cn1 | > 20 µM
10 | Cc1cccc(CNc2ncnc3ccc(-c4ccc5c(c4)OCO5)cc23)c1 | > 20 µM
11 | O=c1c(-c2ccc(Cl)cc2)nc2cnc(N3CCNCC3)nc2n1-c1ccccc1 | > 20 µM
12 | CN(C)Cc1ccccc1-c1nc(NC2CCNCC2)c2ccccc2n1 | > 20 µM
13 | Cc1noc(C)c1-c1cncnc1NCc1cccnc1 | > 20 µM
14 | COc1ccc(CNc2ncnc3ccc(-c4ccccc4CN(C)C)cc23)c(OC)c1 | > 20 µM
15 | COc1cccc(Cn2c(=O)c(-c3ccc(F)cc3)nc3cncnc32)c1 | > 20 µM
16 | COc1ccccc1CNc1cc(-c2ccccc2OC)ncn1 | > 20 µM

Source: PubChem BioAssay (NCATS)
